# HT1080NT lethal: kills 2HG-producing HT-1080-NT fibrosarcoma cells | HT-1080-NT fibrosarcoma viability, CellTiter-Glo ATP luminescence, 48 h | 1.6% of 360,000 active | AID 686970 | Potency, µM (titrated, usually from 46.1 µM), for inactives: top-dose activity, negative = less viability, usual class: cytotoxic;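 further: NT is the 2HG producing partner of a matched IDH1 knockdown line; 0% = DMSO-treated cells and -100% = media-only wells without cells; nearly all actives have a fitted effect of over 55% in size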
#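 Read-out is CellTiter-Glo luminescence after 10 minutes at room temperature, following 48 hours' compound treatment of HT-1080-NT cells (750 cells/well, RPMI, 5% FBS, 37 degrees C).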
# ATXN2 expr inh: inhibitors of ATXN2 expression. HEK-293 ATXN2-luciferase reporter, luminescence, 24 h. Potency, µM (titrated, usually from 57 µM), for inactives: at the highest dose activity change, negative = inhibition, usual class: inhibitors. 0.72% of 360,000 active; further: on the % scale 0 is the no-effect control and ±100 the full control effect; nearly all actives have a fitted effect of over 55% in size
#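 ATXN2-luciferase reporter cells (luciferase flanked by upstream and downstream ATXN2 gene portions) were treated 24 h at 37 °C with compounds at up to 57 uM. SteadyGlo luminescence gave expression; GF-AFC fluorescence gave viability.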
# KB-V1 cytotox: KB-V1 MDR subline cytotoxicity. KB-V1 MDR cells viability, CellTiter-Glo, 72 h. AID 1347076. Potency, µM (top dose mostly 46.1 µM), hits mostly cytotoxic. 3.4% of 400,000 active; further: on the % scale 0 is the no-effect control and ±100 the full control effect; nearly all actives have a fitted effect of over 60% in size
#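 KB-V1, DMEM (no phenol red) + 10% FBS; cpd pin-transferred, titration series; 72 h, 37 degrees C; CellTiter-Glo, luminescence. Data normalized, curve-fit.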
# ATXN viability: viability counter-screen for ATXN expression inhibitors; AID 651635; S2 cells (HEK-293 line with an ATXN2-luciferase reporter) viability, CellTiter-Fluor protease fluorescence, 24 h; 0.49% of 400,000 active; Potency, µM (highest dose often 56.7 µM), actives largely listed as cytotoxic; further: nearly all actives have a fitted effect of over 40% in size
# HT1080 IDH1KD tx: kills HT-1080 cells with IDH1 knockdown | HT-1080 IDH1 knockdown viability, ATP luminescence, 48 h | AID 686971 | Potency, µM (doses to about 46.1 µM), for the others: top-dose activity, negative = toxicity, hits mostly cytotoxic | 2% of 360,000 active;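 further: 0% = DMSO wells and -100% = cell-free medium wells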
#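 Using the IDH1-knockdown HT-1080 line run in the same batch and compound series as the NT line, viability after 48 h at 37 °C was determined by CellTiter-Glo luminescence and expressed as % activity.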
# KB-3-1 cytotox: kills parental KB-3-1 adenocarcinoma cells. KB-3-1 viability, CellTiter-Glo ATP luminescence, 72 h. Potency, µM (series often up to 46.1 µM), hits mostly cytotoxic. 1.4% of 400,000 active; further: on the % scale 0 is the no-effect control and ±100 the full control effect; nearly all actives have a fitted effect of over 60% in size
#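 72 h, 37 °C compound treatment of KB-3-1 parental cells; CellTiter-Glo added, 10 min, luminescence read. Data corrected against DMSO-only plates and normalized before curve fitting.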
# Starred values were filed as active, the others as inactive; i = inactive; ? = inconclusive; · = not tested or not shown; [ ] = another dose, or the depositor's remark. A selection: hits, their analogues and other compounds. The true share with any hit is near 6.2%. The call rests on the fitted dose curve; in most records, active means well fitted curve in the direction sought with a large enough effect; inconclusive means small, poorly fitted or top-dose-only effect, or another doubt; inactive means no such curve, though single readings can be large; an effect the other way counts as inactive or inconclusive. Potency means the concentration at half of the fitted maximal effect.
SMILES,HT1080NT lethal,ATXN2 expr inh,KB-V1 cytotox,ATXN viability,HT1080 IDH1KD tx,KB-3-1 cytotox
CN1Cc2cc(C(=O)N3CCC(C4CCNCC4)CC3)ccc2NC(CC(=O)O)C1=O (stereo not given),·,10.5%,·,i,·,·
Cc1ccc(C)c(NC(=O)COC(=O)CC2c3ccccc3CCN2S(=O)(=O)c2ccc(F)cc2)c1 (stereo not given),-3.9%,-22.9%,20.6µM*,i,-21.6%,i
CN(C)c1ccc(S(=O)(=O)c2ccc(Cl)cc2)cc1,1.5%,2.4%,i,i,-5.0%,i
CCN(C(=O)CSc1nc2ccccc2n1CC(=O)Nc1ccc(F)cc1F)c1ccccc1,·,-14.7%,i,i,·,i
C[C@H](c1ccccc1)N1C[C@@H](COCc2ccccc2)Oc2cc(N3CC[C@H](N(C)C)C3)ccc2S1(=O)=O,?,-10.5%,23.1µM*,·,?,i
CN1C(=O)CSc2ccc(NC(=O)N3CCc4ccccc43)cc21,-28.3%,78.6%,16.4µM*,i,-7.1%,i
CCOC(=O)c1ccc(-n2ccnc2)c(NC(=O)c2ccc(Cl)cc2)c1,2.5%,-4.0%,14.6µM*,i,0.8%,i
COc1cccc(-c2nc(CS(=O)(=O)CC(=O)NCc3cccc(Cl)c3)c(C)o2)c1,·,·,i,·,·,i
CCC[N+]1(CC#CCC(c2ccccc2)c2ccccc2)CCCCC1,-27.0%,?,i,?,?,2.59µM*
CCCCCCC(=O)Nc1nc(C)c(-c2csc(Nc3ccc(Cl)cc3)n2)s1,20.6µM*,?,i,?,?,?
O=c1oc(-c2ccc(O)c(O)c2)cc2cccc(O)c12,-14.0%,22.2%,i,i,-15.8%,i
COC1C=COC2(C)Oc3c(C)c(O)c4c(O)c(c(CN5CCN(C)CC5)c(O)c4c3C2=O)NC(=O)C(C)=CC=CC(C)C(O)C(C)C(O)C(C)C(OC(C)=O)C1C (stereo not given),3.9%,14.7%,i,i,12.4%,i
Cc1cccc(NC(=O)CN2CCN(CC(=O)NCc3ccc(Cl)cc3Cl)CC2)c1C,-3.2%,-4.5%,3.66µM*,i,10.8%,i
COc1ccc(NC(=O)COc2cc(C)cc(C)c2)cc1S(=O)(=O)N1CCCCC1,?,-25.6%,18.4µM*,i,?,?
O=Nc1c(O)n(Cc2cccc(Cl)c2)c2ccccc12,14.6µM*,-2.3%,i,?,18.4µM*,i
O=C(NCCC(=O)N1CCN(c2cccc(Cl)c2)CC1)c1ccc(Br)cc1,-2.9%,-17.6%,23.1µM*,i,?,i
CC(/C=N/NC(=O)c1cc(-c2ccc(Cl)cc2)nc2ccccc12)=C\c1ccco1,?,1.5%,0.92µM*,?,0.82µM*,1.03µM*
CCOC(=O)[C@]12CCCC=C1N(Cc1cccc3ccccc13)C(=O)[C@H](CC(=O)N1CCCC1)C2,-9.6%,-18.0%,9.2µM*,?,-9.8%,i
O=S(=O)(c1ccc2c(c1)OCCO2)N1CCN(CCc2ccccc2)CC1,·,·,i,·,·,i
CCCCNC(=O)c1cc2c(=O)n(CC)c3ccccc3c2s1,23.8%,-12.5%,i,i,?,i
COc1ccc(NC(=O)CCCC2CCCCC2)cc1S(=O)(=O)N1CCCCC1,-10.9%,-4.7%,9.2µM*,i,-20.9%,?
CCN1C(=O)C(CC(=O)Nc2ccc(OC)cc2)N(CCc2ccccc2)C1=S (stereo not given),?,-15.2%,20.6µM*,i,?,?
O=C(Nc1cccc(-c2ccc(F)cc2)c1)C1CCCN(Cc2cccnc2)C1 (stereo not given),?,-3.2%,?,i,18.4µM*,i
O=C(/C(=N\Nc1ccc([N+](=O)[O-])cc1)Sc1nnnn1-c1ccccc1)c1ccccc1,?,-31.9%,16.4µM*,i,23.1µM*,i
Cc1cc2n(n1)CCC(=O)N2Cc1ccc(C(=O)Nc2ccc(Br)c(C)c2)cc1,·,-22.4%,i,i,·,?
SMILES,HT1080NT lethal,ATXN2 expr inh,KB-V1 cytotox,ATXN viability,HT1080 IDH1KD tx,KB-3-1 cytotox
Cc1ccccc1-c1noc(-c2ccc(N3CCCC3)c([N+](=O)[O-])c2)n1,·,?,i,i,·,i
O=S1(=O)C=C(Sc2nc3cc(Cl)ccc3o2)c2ccccc21,5.17µM*,?,?,·,5.17µM*,?
COc1ccc2c(c1)C1=NN(/C(C)=C/C(C)=O)C(c3ccc(F)cc3)C1CC2 (stereo not given),4.9%,32.6%,20.6µM*,i,12.7%,i
CCC1=Nc2cc(C(=O)NC3CCCC3)ccc2Sc2ccc(Cl)cc21,·,-12.8%,2.91µM*,?,·,5.8µM*
CC(=O)c1cccc(-c2ccnc3c2CC(C(=O)Nc2ccccc2)O3)c1 (stereo not given),-14.9%,-12.5%,20.6µM*,i,1.6%,i
O=C(CCS(=O)(=O)c1ccc(Br)cc1)N1CCN(c2ccc(F)cc2)CC1,-22.9%,·,i,i,-5.2%,i
COc1ccc(-c2cc(C(=O)Oc3ccc(Br)cc3)c3ccccc3n2)cc1,·,2.4%,i,i,·,i
Cc1cc2cc(CCNC(=O)c3ccc(S(=O)(=O)N4CCCC4)cc3)c(=O)[nH]c2cc1C,-15.6%,-4.6%,·,i,-7.0%,·
COc1cc2c(-c3ccc(O)cc3)nc3c(c(C)nn3-c3ccccc3)c2cc1OC,-19.4%,-32.8%,3.66µM*,?,-25.9%,?
Cc1cc(C(=O)C(C)Sc2cccc[n+]2[O-])c(C)n1-c1ccc(Cl)cc1 (stereo not given),?,-1.0%,20.6µM*,i,23.1µM*,?
Cc1oc(-c2cccc(Cl)c2)nc1CSc1nncn2c1cc1occc12,·,·,i,·,·,i
CC(C)c1ccc(NC(=O)C(Cc2ccccc2)NS(=O)(=O)c2ccc3c(c2)oc(=O)n3C)cc1 (stereo not given),·,0.5%,i,i,·,i
CCCCCCc1cc2cc(C(=O)Nc3cccc(OC)c3)c(=O)oc2cc1O,9.2%,-13.9%,6.51µM*,i,4.9%,7.31µM*
O=C(Cn1ncc(Cl)c(Cl)c1=O)NC1CCCCC1,13µM*,?,i,·,14.6µM*,?
CCN(CC)S(=O)(=O)c1cccc(C(=O)N/N=C/c2ccc([N+](=O)[O-])o2)c1,?,-38.5%,?,i,18.4µM*,i
CC[C@]12c3[nH]c4cc(CCC(=O)N(C)C)ccc4c3CCN1C(=O)[C@@H](CC(=O)NCCN1CCOCC1)C[C@@H]2C(=O)N1CCN(C(=O)c2ccco2)CC1,1.3%,1.2%,i,i,9.6%,i
Oc1ccccc1C=NNc1nc2ccccc2s1,18.4µM*,8.5%,i,i,8.2µM*,?
COCCNc1nc(NCc2ccccc2OC)c2sccc2n1,?,?,?,?,?,i
Cc1ccc(N2C(=O)N(CC(=O)c3cc(C)ccc3C)C(=O)C2C)cc1 (stereo not given),-2.6%,-8.0%,16.4µM*,i,10.3%,?
CCCCOc1ccc(CNC(=O)c2cccc(NC(=O)N3CCSc4ncccc43)c2)cc1,·,·,i,·,·,?
COc1ccc(NC(=O)c2sc3nc(C)c(C(=O)Nc4ccc(C)cc4C)c(-c4sccc4C)c3c2N)cc1,·,-7.1%,i,i,·,i
Cc1cccc(Cn2c(=O)n(-c3ccc(Cl)c(Cl)c3)c(=O)c3c(C)c(C)sc32)c1,·,-1.7%,i,i,·,i

# From PubChem
